This is part of a sample that, as a whole, favours compounds with a hit. Of some 79,000 tested, about 15% had one in any assay. Unmarked numbers belong to inactive results. Active and inactive are the calls of the source. Cut-off read from the data, not from the text of the source: active = growth inhibition above about 70%; inactive = the rest.

The nature of experiment [1]: NCI Yeast Anticancer Drug Screen. Data for the rad50 strain (AID 155).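 Note: 0% = growth of vehicle-only cultures of the same strain.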 As to conditions: S. cerevisiae rad50 strain growth inhibition, hits give high values. In outline: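 Compounds were tested on a yeast strain with an engineered DNA damage repair alteration; the reported value is growth inhibition normalised to vehicle treatment.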
Experiment [2] can be described thus: NCI Yeast Anticancer Drug Screen. Data for the mec2-1 strain (AID 157). As to conditions: S. cerevisiae mec2-1 strain, hits give high values. An outline of the steps: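 Each compound was tested on mec2-1 yeast, a strain altered in DNA damage repair or cell cycle control. Growth inhibition is reported relative to vehicle.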
Experiment [3] in a line: NCI Yeast Anticancer Drug Screen. Data for the sgs1 mgt1 strain (AID 161).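 Note: 0% = growth of cultures given vehicle only.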 As to conditions: S. cerevisiae sgs1 mgt1 strain, hits give high values. In outline: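 Mutant yeast exposed to compound; growth scored against vehicle-only wells.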
Experiment [4] is described as follows: NCI Yeast Anticancer Drug Screen. Data for the cln2 rad14 strain (AID 165).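 Note: 0% = growth equal to vehicle treated cultures.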 The following applies: S. cerevisiae cln2 rad14 strain, hits give high values. In outline:
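Test compounds were added to cln2 rad14 yeast cultures; inhibition of growth was then determined by comparison with vehicle treatment.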

The nature of experiment [5]: NCI Yeast Anticancer Drug Screen. Data for the bub3 strain (AID 167). As to conditions: S. cerevisiae bub3 mutant strain, hits give high values. An outline of the steps:
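Growth of a checkpoint-deficient yeast mutant is measured after compound exposure. Values represent inhibition relative to vehicle.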

Experiment [6] is described as follows: NCI Yeast Anticancer Drug Screen. Data for the mlh1 rad18 strain (AID 175). As to conditions: S. cerevisiae mlh1 rad18 strain growth inhibition, hits give high values. In outline: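 Inhibition values reflect reduced growth of mutant yeast versus vehicle-treated controls following compound exposure; the mutations affect DNA damage repair.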
[7] abbreviates: at 5.0 µM (retest, dose inferred, filed as 0.5).
Where [8] appears, read: at 50.0 µM (retest, dose inferred, filed as 5.0).

With `FC(F)(F)C1(C(F)(F)F)O[Te]2(OC1(C(F)(F)F)C(F)(F)F)OC(C(F)(F)F)(C(F)(F)F)C(C(F)(F)F)(C(F)(F)F)O2`, the growth inhibition in experiment [1] (setting [7]) was 10%; in experiment [1] (setting [8]), 79% (active); in experiment [1] (at 50.0 µM), 63.7%; in experiment [2] (setting [7]), 10%; in experiment [2] (setting [8]), 89% (active); in experiment [2] (at 50.0 µM), 96.3% (active). Further, the growth inhibition is 23% in experiment [3] (setting [7]); 86% (active) in experiment [3] (setting [8]); 95.5% (active) in experiment [3] (at 50.0 µM); 14% in experiment [4] (setting [7]); 84% (active) in experiment [4] (setting [8]); 90.2% (active) in experiment [4] (at 50.0 µM). Also, the growth inhibition in experiment [5] (setting [7]) was 20%; in experiment [5] (setting [8]), 96% (active); in experiment [5] (at 50.0 µM) it was 89.2% (active); in experiment [6] (setting [7]) it was 11%; in experiment [6] (setting [8]), 91% (active); in experiment [6] (at 50.0 µM) it was 92% (active).

Consider `CC(O)([CH2][Hg][Cl])C(O)[CH2][Hg][Cl]` (stereo unspecified), for which the growth inhibition in experiment [1] (setting [7]) is 98% (active); in experiment [1] (setting [8]), 99% (active); in experiment [1] (at 50.0 µM), 99.2% (active); in experiment [2] (setting [7]), 99% (active); in experiment [2] (setting [8]), 100% (active); in experiment [2] (at 50.0 µM) it was 99.5% (active). In addition, the growth inhibition in experiment [3] (setting [7]) is 98% (active); in experiment [3] (setting [8]) it was 99% (active); in experiment [3] (at 50.0 µM) it was 99.3% (active); in experiment [4] (setting [7]), 98% (active); in experiment [4] (setting [8]) it was 99% (active); in experiment [4] (at 50.0 µM), 97.7% (active). For the same compound, the growth inhibition in experiment [5] (setting [7]) is 99% (active); in experiment [5] (setting [8]) it was 99% (active); in experiment [5] (at 50.0 µM), 99.4% (active); in experiment [6] (setting [7]) it was 99% (active); in experiment [6] (setting [8]), 99% (active); in experiment [6] (at 50.0 µM), 97.5% (active).

Consider `CC[CH2][Sn]([CH2]CC)([CH2]CC)[CH2]CCBr`, for which the growth inhibition was 98% (active) in experiment [1] (setting [7]); 99% (active) in experiment [1] (setting [8]); 99.5% (active) in experiment [1] (at 50.0 µM); 99% (active) in experiment [2] (setting [7]); 100% (active) in experiment [2] (setting [8]); 99.7% (active) in experiment [2] (at 50.0 µM). Besides, the growth inhibition in experiment [3] (setting [7]) is 99% (active); in experiment [3] (setting [8]), 100% (active); in experiment [3] (at 50.0 µM), 99.6% (active); in experiment [4] (setting [7]), 99% (active); in experiment [4] (setting [8]), 98% (active); in experiment [4] (at 50.0 µM), 99.3% (active). Moreover, the growth inhibition in experiment [5] (setting [7]) was 99% (active); in experiment [5] (setting [8]) it was 99% (active); in experiment [5] (at 50.0 µM), 99.7% (active); in experiment [6] (setting [7]), 99% (active); in experiment [6] (setting [8]), 99% (active); in experiment [6] (at 50.0 µM), 99.5% (active).

`CCC(C)(c1ccc(O)cc1)c1ccc(O)cc1`: the growth inhibition is 13% in experiment [1] (setting [7]); 98% (active) in experiment [1] (setting [8]); 98.9% (active) in experiment [1] (at 50.0 µM); -5% in experiment [2] (setting [7]); 99% (active) in experiment [2] (setting [8]); 99.5% (active) in experiment [2] (at 50.0 µM). The growth inhibition in experiment [3] (setting [7]) is 3%; in experiment [3] (setting [8]) it was 98% (active); in experiment [3] (at 50.0 µM), 98.8% (active); in experiment [4] (setting [7]), 21%; in experiment [4] (setting [8]) it was 98% (active); in experiment [4] (at 50.0 µM), 99% (active). For the same compound, the growth inhibition in experiment [5] (setting [7]) was 43%; in experiment [5] (setting [8]), 99% (active); in experiment [5] (at 50.0 µM) it was 96.4% (active); in experiment [6] (setting [7]), 14%; in experiment [6] (setting [8]), 99% (active); in experiment [6] (at 50.0 µM), 98.7% (active).

`COC12C(COC(C)=O)C3=C(C(=O)C(C)=C(N4CCCCC4)C3=O)N1CC1NC12` (stereo unspecified): the growth inhibition was 93% (active) in experiment [1] (setting [7]); 97% (active) in experiment [1] (setting [8]); 89.5% (active) in experiment [1] (at 50.0 µM); 96% (active) in experiment [2] (setting [7]); 95% (active) in experiment [2] (setting [8]); 91.7% (active) in experiment [2] (at 50.0 µM). In addition, the growth inhibition in experiment [3] (setting [7]) was 79% (active); in experiment [3] (setting [8]) it was 97% (active); in experiment [3] (at 50.0 µM), 90.5% (active); in experiment [4] (setting [7]), 93% (active); in experiment [4] (setting [8]), 97% (active); in experiment [4] (at 50.0 µM), 86.6% (active). The growth inhibition in experiment [5] (setting [7]) was 67%; in experiment [5] (setting [8]), 96% (active); in experiment [5] (at 50.0 µM), 88% (active); in experiment [6] (setting [7]) it was 98% (active); in experiment [6] (setting [8]), 97% (active); in experiment [6] (at 50.0 µM) it was 90% (active).

On to `c1cc[c]([Sn]([c]2ccccc2)([c]2ccccc2)[CH]2CCCCC2)cc1`, for which the growth inhibition in experiment [1] (setting [7]) is 1%; in experiment [1] (setting [8]), 89% (active); in experiment [1] (at 50.0 µM), 92.7% (active); in experiment [2] (setting [7]), 7%; in experiment [2] (setting [8]), 94% (active); in experiment [2] (at 50.0 µM), 97.2% (active). Also, the growth inhibition in experiment [3] (setting [7]) was 20%; in experiment [3] (setting [8]), 93% (active); in experiment [3] (at 50.0 µM), 97.7% (active); in experiment [4] (setting [7]), -2%; in experiment [4] (setting [8]) it was 91% (active); in experiment [4] (at 50.0 µM) it was 98.3% (active). For the same compound, the growth inhibition in experiment [5] (setting [7]) is 1%; in experiment [5] (setting [8]) it was 93% (active); in experiment [5] (at 50.0 µM) it was 98% (active); in experiment [6] (setting [7]), 19%; in experiment [6] (setting [8]), 91% (active); in experiment [6] (at 50.0 µM), 97% (active).

Consider `CCCCCCCC1(c2ccc(N)cc2)CCC(=O)NC1=O` (stereo unspecified), for which the growth inhibition in experiment [1] (setting [7]) was 31%; in experiment [1] (setting [8]), 36%; in experiment [1] (at 50.0 µM), 73% (active); in experiment [2] (setting [7]), 0%; in experiment [2] (setting [8]) it was 61%; in experiment [2] (at 50.0 µM), 27.9%. Moreover, the growth inhibition in experiment [3] (setting [7]) was 8%; in experiment [3] (setting [8]), 96% (active); in experiment [3] (at 50.0 µM), 54.2%; in experiment [4] (setting [7]) it was -8%; in experiment [4] (setting [8]), 26%; in experiment [4] (at 50.0 µM), 33.8%. In addition, the growth inhibition in experiment [5] (setting [7]) was 0%; in experiment [5] (setting [8]) it was 21%; in experiment [5] (at 50.0 µM), 56%; in experiment [6] (setting [7]) it was -2%; in experiment [6] (setting [8]) it was 35%; in experiment [6] (at 50.0 µM), 37.1%.

Source of the values: PubChem BioAssay (NCI).
